Screening results: PubChem BioAssay, National Center for Advancing Translational Sciences (NCATS)
HT1080 IDH1KD tx – toxicity to HT-1080 IDH1 knockdown cells (counter line) | HT-1080 IDH1 knockdown viability, ATP luminescence, 48 h | 2% of 360,000 active | Potency, µM (series often up to 46.1 µM), without a hit: top-dose activity, negative = toxicity, usual class: cytotoxic;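 note: potency is the fitted concentration of half-maximal effect; 0% = DMSO wells and -100% = cell-free medium wells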
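% activity derives from luminescence (CellTiter-Glo), normalised to DMSO and no-cell wells. HT-1080-IDH1KD cells, 750/well, had 48 h compound exposure at 37 °C.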
KB-V1 MDR tox – KB-V1 MDR subline cytotoxicity; KB-V1 MDR cells viability, CellTiter-Glo, 72 h; AID 1347076; Potency, µM (titrated, usually from 46.1 µM), actives largely listed as cytotoxic; 3.4% of 400,000 active; note: potency is the fitted concentration of half-maximal effect; nearly all actives have a fitted effect of over 60% in size
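KB-V1 MDR subline cells in DMEM (phenol-red free, 10% FBS) exposed to compounds in qHTS concentration series for 72 h at 37 degrees C. Viability read by CellTiter-Glo luminescence; concentration-effect curves fitted after normalization and correction.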
KB-3-1 cytotox – kills parental KB-3-1 adenocarcinoma cells; Potency, µM (top dose mostly 46.1 µM), hits mostly cytotoxic; 1.4% of 400,000 active; KB-3-1 viability, CellTiter-Glo ATP luminescence, 72 h; AID 1347075; note: potency is the fitted concentration of half-maximal effect; nearly all actives have a fitted effect of over 60% in size
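72 h, 37 °C compound treatment of KB-3-1 parental cells; CellTiter-Glo added, 10 min, luminescence read. Data corrected against DMSO-only plates and normalized before curve fitting.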
IL-1B inflam inh – blocks inflammasome-driven IL-1 beta release. THP-1 LPS/ATP IL-1B secretion, AlphaLISA, 16 h; stronger effect = lower value. 4.7% of 360,000 active. activity change, % at 57.5 µM; in the data active = activity change below about -50%; inconclusive = mostly about -30% to -49%
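THP-1 cells pretreated 1 hr with compounds (up to 57.5 uM final), then stimulated with LPS (250 ng/mL final) plus ATP (1.25 mM final); secreted IL-1B measured by AlphaLISA after 16 hr, decreased signal indicating inhibition.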
HT1080-NT tox – kills 2HG-producing HT-1080-NT fibrosarcoma cells. HT-1080-NT fibrosarcoma viability, CellTiter-Glo ATP luminescence, 48 h. Potency, µM (highest dose often 46.1 µM), for the others: at the highest dose activity, negative = less viability, usual class: cytotoxic. 1.6% of 360,000 active. AID 686970;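 note: NT is the 2HG producing partner of a matched IDH1 knockdown line; potency is the fitted concentration of half-maximal effect; 0% = DMSO-treated cells and -100% = media-only wells without cells; nearly all actives have a fitted effect of over 55% in size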
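A 48-hour cytotoxicity screen used HT-1080-NT cells plated 2 hours before compound delivery. ATP-based CellTiter-Glo luminescence measured viability, normalized to DMSO and no-cell controls.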
Starred values were filed as active, the others as inactive; i = inactive; ? = inconclusive; · = no result given; ! = a repeat was not active. This is a sample that favours compounds with a hit; in the whole collection about 8.8% have one here. Unless noted, calls come from the whole dose curve; as a rule, active = well fitted curve in the direction sought with a large enough effect; inconclusive = small, poorly fitted or top-dose-only effect, or another doubt; inactive = no such curve, though single readings can be large; an effect the other way counts as inactive or inconclusive. Unless noted, % is set by controls: 0 for no effect and ±100 for the full control effect.

SMILES | HT1080 IDH1KD tx | KB-V1 MDR tox | KB-3-1 cytotox | IL-1B inflam inh | HT1080-NT tox
COc1ccc(CNC(=O)C2CCCN(C(=O)Nc3ccc(OC)cc3)C2)cc1 (stereo not drawn) | -18% | i | i | 19 | -8%
C=C(C)CN=C1SC(C(=O)Nc2sc3c(c2C(=O)OC)CCC3)C(N)=C1C(N)=O (stereo not drawn) | -8% | 9.2µM* | ? | -3 | -7%
O=C(CCCn1c(SCC(=O)NCC2CCCO2)nc2ccccc2c1=O)NCc1ccccc1 (stereo not drawn) | 4% | i | i | -27 | 1%
COc1ccc(OC)c(-c2cc(C(=O)Nc3c(C)n(C)n(-c4ccccc4)c3=O)no2)c1 | -1% | 23µM* | i | ? | 4%
O=C(c1ccc2ccccc2c1)C1CCCN(S(=O)(=O)c2cccnc2)C1 (stereo not drawn) | -11% | 16µM* | i | ? | -10%
Cc1ccc2c(c1)N(C(=O)c1ccco1)C(C)(C)c1ssc(=S)c1-2 | -21% | 9.2µM* | i | -25 | 1%
Fc1ccc(OCCCCCCN2CCCC2)cc1 | -4% | i | i | 19 | 7%
CCCn1ccc2c(OCC(=O)Nc3ccc(OC)c(OC)c3)cccc2c1=O | · | i | i | · | ·
CCOC(=O)c1c(NC(=O)CSc2nc3cc(Cl)ccc3c(=O)n2Cc2ccco2)sc(C(=O)N(C)C)c1C | ? | i | i | -58* | ?
COc1ccc2c(c1)CCCN2C(N)=O | 12% | i | i | -10 | 2%
CC(=O)Cc1nsc(NC(=O)c2ccc(-c3cc(Cl)ccc3Cl)o2)n1 | 23µM* | ? | ? | 2 | 21µM*
CCc1ccccc1NS(=O)(=O)c1ccc2[nH]cc(C(=O)N3CCCCC3)c(=O)c2c1 | · | i | i | · | ·
CC(NS(=O)(=O)c1ccc(Br)cc1)C(=O)NCCc1ccccc1 (stereo not drawn) | 16% | i | i | 7 | 17%
CN(C)c1oc(-c2ccco2)nc1S(=O)(=O)c1ccc(Br)cc1 | -1% | 4.6µM* | i | -3 | 3%
O=C(NN=Cc1ccccc1O)c1cccc([N+](=O)[O-])c1 | 1.2µM* | ? | ? | 160 | 0.29µM*
CCC(=O)Nc1ccc(C)cc1-c1nc2ccccc2n(CC(=O)Nc2ccccc2Cl)c1=O | · | i | i | · | ·
CCOc1cc(C(=O)OCC(=O)c2c(N)n(C)c(=O)n(C)c2=O)cc(OCC)c1OCC | 3% | 18µM* | i | 12 | 2%
CSc1ncc(Cl)c(C(=O)N(Cc2ccccc2Cl)C2CCS(=O)(=O)C2)n1 (stereo not drawn) | · | i | i | · | ·
COCCCN1C(=O)C(CC(=O)NCCc2ccccn2)CC(C(=O)N(C(C)C)C(C)C)=C1C (stereo not drawn) | 16% | i | i | ? | 18%
COc1cccc(CNc2nc3cc(-c4ccccc4)sc3c(=O)n2C)c1 | -20% | 2.3µM* | 7.3µM* | -23 | ?
O=C(N/N=C/c1ccc([N+](=O)[O-])s1)c1ccccc1Br | 16µM* | ? | i | -63* | ?
CSc1ccc(CN(C)C(=O)c2ccc(S(=O)(=O)Nc3ccccc3)cc2)cc1 | -16% | ? | i | -50* | 1%
O=Cc1ccc(OCc2nnc(-c3ccccc3Br)o2)cc1 | 0% | i | i | 27 | -1%
CC(Oc1ccc(F)cc1)C(=O)Nc1ccc2ccccc2c1 (stereo not drawn) | -22% | ? | i | 2 | ?
CCc1ccccc1NC(=O)[C@@H](c1ccccc1)N1Cc2ccccc2C1=O | · | i | i | · | ·
SMILES | HT1080 IDH1KD tx | KB-V1 MDR tox | KB-3-1 cytotox | IL-1B inflam inh | HT1080-NT tox
COc1ccc(C(=O)CSC#N)cc1OC | 21µM* | i | i | ? | ?
O=C(C1=NOC2(C1)C(=O)Nc1ccccc12)N1CCCCC1 (stereo not drawn) | 17% | i | i | 87 | 27%
O=C(N/N=C/c1ccccn1)c1cccc([N+](=O)[O-])c1 | ? | i | i | -96* | -24%
C=CCCN([C@H](CO)Cc1ccccc1)S(=O)(=O)c1ccccc1Br | 0% | i | i | -9 | 8%
Cc1cc(NC(=O)N(C)CCc2c(C)nn(C)c2C)ccc1Br | · | i | i | · | ·
CCC(CC)N1CCN(C(=O)c2cc(OC)c(OC)c(OC)c2)CC1 | -5% | i | i | 0 | 0%
Cn1c(=O)cc(OCC(=O)N2CCCc3ccccc32)c2ccccc21 | 1% | 15µM* | i | -3 | 6%
O=C(c1ccccc1)c1c2c(cc3sc4ccccc4[n+]13)-c1cccc3cccc-2c13 | ? | ? | 21µM* | -108* | ?
COc1ccc(/C=C/c2ccc3ccccc3[n+]2C)cc1OC | -5% | i | 10µM*! | -6 | -5%
Nn1cnnc1N/N=C/c1cccc(Cl)c1Cl | 18µM* | i | i | 14 | ?
COCCCN(C(=S)Nc1cc(Cl)cc(Cl)c1)C(C)c1ccccn1 (stereo not drawn) | -12% | ? | i | 0 | ?
Cc1ccc2c(c1)c1ccc3c(c1n2C)C(=O)C=CC3=O | -1% | i | 16µM* | -3 | -12%
Cc1ccc(N2CC(C(=O)Nc3nccs3)CC2=O)cc1Cl (stereo not drawn) | 3% | 7.3µM* | ? | -24 | -26%
CCc1c(C)sc2c1CCN(Cc1ccccc1F)C2c1ccccc1 (stereo not drawn) | · | ? | 18µM* | · | ·
COc1ccc(-c2csc(N3CCN(c4cc(C)nc5ccccc45)CC3)n2)cc1OC | 16µM* | 16µM* | i | -101* | ?
COc1ccc(NC(=S)NCCc2c[nH]c3ccccc23)cc1 | 2% | i | i | -17 | 2%
CCCCN1CCc2c1nc1ccc(Br)cc1c2N | ? | 21µM* | i | -96* | ?
CC(=O)Nc1ncc(N=Nc2cccc(C(F)(F)F)c2)s1 | -9% | i | i | -6 | -1%
Cn1c(-c2ccccc2)c[n+]2c1-c1ccccc1C2 | -23% | i | ? | 61 | -19%
O=C1NC[C@H](Cc2ccccc2)N(C[C@@H]2CCCN2C[C@H](Cc2ccc(O)cc2)N2C[C@H](Cc3ccccc3)N(CC3CCCCCC3)C(=O)C2=O)C1=O | ? | i | i | -83* | ?
